Experiment [1] in a line: Caspase-3/7 induction in HepG2 cells by small molecules, qHTS assay (AID 1346978). Note: nearly all actives have a fitted effect of over 15% in size. The method in brief:
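Wild-type HepG2 cells, 2,000/well, settled 5 hr at 37 C and 5% CO2, then compound-treated for 17 hr; caspase-3/7 activity read by luminescent Caspase-Glo 3/7 after 30 min at room temperature.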
For orientation: In qHTS, concentration-response curves come from the screen itself.

Experiment [2] can be described thus: Caspase-3/7 induction in CHO-K1 cells by small molecules, qHTS assay (AID 1346980). Note: nearly all actives have a fitted effect of over 15% in size. Put shortly: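 Wild-type CHO-K1 cells exposed to compounds for 17hr at 37 C, 5% CO2. Caspase-3/7 activity then measured by Caspase-Glo 3/7 luminescence after 30min at room temperature.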
Experiment [3] addresses Nuclear receptor subfamily 1 group I member 2 (Homo sapiens) (UniProt O75469). The experiment can be described thus: Human pregnane X receptor (PXR) small molecule agonists, qHTS assay (AID 1346982). Note: nearly all actives have a fitted effect of over 35% in size. Note: potency is the fitted concentration of half-maximal effect. The method in brief: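 Stable HepG2 line reporting PXR-mediated CYP3A4 expression via luciferase. Treatment: 24 hr with compounds in DMSO at 37 C. Detection: ONE-Glo luminescence.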

For experiment [4], the target named is Cytochrome P450 2D6 (Homo sapiens) (UniProt P10635). The experiment can be described thus: Cytochrome P450 Family 2 Subfamily D Member 6 (CYP2D6) small molecule antagonists: luciferase reporter qHTS assay (AID 1671196). For activity change, negative = inhibition: series mostly up to about 120 µM. Note: nearly all actives have a fitted effect of over 50% in size. Note: potency is the fitted concentration of half-maximal effect. The method in brief: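 Chemicals tested for interference with CYP2D6 activity; proluciferin substrate, NADPH regeneration, 1 h at room temperature, luminescent detection.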
Cytochrome P450 2D6 (Homo sapiens), sequence (P10635 whole entry, looked up): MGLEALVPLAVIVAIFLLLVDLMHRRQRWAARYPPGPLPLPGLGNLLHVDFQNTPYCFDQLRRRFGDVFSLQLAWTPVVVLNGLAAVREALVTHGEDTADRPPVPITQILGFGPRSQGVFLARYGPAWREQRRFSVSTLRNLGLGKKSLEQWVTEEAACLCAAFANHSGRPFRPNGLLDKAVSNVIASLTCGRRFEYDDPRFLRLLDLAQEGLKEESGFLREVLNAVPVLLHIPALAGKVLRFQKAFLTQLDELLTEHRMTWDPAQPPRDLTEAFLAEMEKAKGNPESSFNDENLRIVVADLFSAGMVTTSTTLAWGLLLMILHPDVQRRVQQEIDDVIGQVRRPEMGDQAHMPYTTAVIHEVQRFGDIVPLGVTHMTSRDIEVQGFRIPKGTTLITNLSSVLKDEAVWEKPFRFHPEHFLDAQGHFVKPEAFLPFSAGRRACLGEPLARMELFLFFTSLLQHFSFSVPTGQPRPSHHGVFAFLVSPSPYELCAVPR
Background: A reporter such as luciferase makes a cellular process visible.

Experiment [5] addresses Cytochrome P450 1A2 (Homo sapiens) (UniProt P05177). The experiment can be described thus: Cytochrome P450 Family 1 Subfamily A Member 2 (CYP1A2) small molecule antagonists: luciferase reporter qHTS assay (AID 1671199). For activity change, negative = inhibition: series mostly up to about 120 µM. Note: nearly all actives have a fitted effect of over 50% in size. Note: potency is the fitted concentration of half-maximal effect. Put shortly: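 Read-out is luminescence from luciferin detection reagent (20 min) proportional to CYP1A2 activity; compounds in DMSO preincubated 10 min with enzyme and proluciferin substrate, then NADPH regeneration solution, 1 h, room temperature.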

Experiment [6] deals with Voltage-gated inwardly rectifying potassium channel KCNH2 (Homo sapiens) (UniProt Q12809). The experiment can be described thus: Human Ether-a-go-go-Related Gene (hERG) channel small molecule antagonists: fluorescence cell-based qHTS assay (AID 1671200).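 For activity change, negative = inhibition: hERG-expressing U2OS cells given a thallium stimulus after FluxOR II dye loading; series mostly up to about 77 µM.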 Note: nearly all actives have a fitted effect of over 50% in size. Note: potency is the fitted concentration of half-maximal effect. Put shortly:
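U2OS cells expressing the channel were plated at 1000 cells/well, incubated overnight at 37 C, then loaded with FluxOR II thallium-sensitive dye for 1 h at room temperature in the dark, with a further 10 min at room temperature before stimulation.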
For orientation: hERG is a cardiac potassium channel; its block is linked to QT prolongation.

Experiment [7] can be described thus: Caspase-3/7 induction in HepG2 cells by small molecules, qHTS cell viability counter screen (AID 1346981). Note: series mostly up to about 92 µM; nearly all actives have a fitted effect of over 30% in size. Put shortly:
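Treatment of HepG2 cells with DMSO-delivered compounds ran 16 hr at 37 C following a 5-hr pre-incubation of 2,000 cells/well. CellTiter-Fluor fluorescence, read after 1 hr, served as the viability measure in a qHTS format.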

Experiment [8] has as its target Cytochrome P450 2C19 (Homo sapiens) (UniProt P33261). The experiment can be described thus: Cytochrome P450 Family 2 Subfamily C Member 19 (CYP2C19) small molecule antagonists: luciferase reporter qHTS assay (AID 1671197). For activity change, negative = inhibition: series mostly up to about 120 µM. Note: nearly all actives have a fitted effect of over 65% in size. Note: potency is the fitted concentration of half-maximal effect. Put shortly: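 P450-Glo CYP2C19 screening system; proluciferin substrate; DMSO compound stocks; 10 min RT preincubation; NADPH regeneration, 1 h at 37C; luciferin detection reagent, 20 min RT; luminescence as RLU.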

In experiment [9] the target is Cytochrome P450 2C9 (Homo sapiens) (UniProt P11712). The experiment can be described thus: Cytochrome P450 Family 2 Subfamily C Member 9 (CYP2C9) small molecule antagonists: luciferase reporter qHTS assay (AID 1671198). For activity change, negative = inhibition: series mostly up to about 120 µM. Note: nearly all actives have a fitted effect of over 50% in size. Note: potency is the fitted concentration of half-maximal effect. Put shortly:
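P450-Glo proluciferin substrate with CYP2C9 enzyme; 10 min RT preincubation, then NADPH regeneration 1 h at 37C; luciferin detection reagent 20 min RT, luminescence in relative luminescence units.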

The target of experiment [10] is Cytochrome P450 3A4 (Homo sapiens) (UniProt P08684). The experiment can be described thus: Cytochrome P450 Family 3 Subfamily A Member 4 (CYP3A4) small molecule antagonists: luciferase reporter qHTS assay (AID 1671201). For activity change, negative = inhibition: series mostly up to about 120 µM. Note: nearly all actives have a fitted effect of over 50% in size. Note: potency is the fitted concentration of half-maximal effect. Put shortly:
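P450-Glo CYP3A4 system with proluciferin substrate; compounds preincubated 10 min RT with enzyme-substrate mix, then NADPH regeneration added for 1 h RT. Detection reagent 20 min, luminescence read as relative luminescence units.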

Experiment [11] addresses Nuclear receptor subfamily 1 group I member 2 (Homo sapiens) (UniProt O75469). The experiment can be described thus: CYP3A4 induction through human pregnane X receptor (PXR) by small molecules, qHTS assay (AID 1346984). Note: nearly all actives have a fitted effect of over 40% in size. Put shortly: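 After 24 h at 37C with compound, DPX-2 cells (HepG2, co-transfected PXR response element and CYP3A4 promoter-luciferase) got 3uM final P450-Glo Luciferin-IPA for 3 h; One-Glo luminescence followed.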

For experiment [12] the target is unchanged. The experiment can be described thus: Human pregnane X receptor (PXR) activation by small molecules, qHTS assay (AID 1346985). Note: nearly all actives have a fitted effect of over 40% in size. Put shortly: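 DPX-2 cells (HepG2 co-transfected with a PXR response element and a CYP3A4-promoter luciferase construct) were seeded at 2,000 per well, rested 5 hr at 37C, then exposed to DMSO-dissolved compounds for 24 hr. Activation was read as luciferase luminescence.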

Experiment [13] can be described thus: Caspase-3/7 induction in CHO-K1 cells by small molecules, qHTS cell viability counter screen (AID 1346979). Note: nearly all actives have a fitted effect of over 35% in size. Put shortly: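 Wild-type CHO-K1 cells were seeded at 1,500 per well, rested 5hr at 37 C, then exposed to compounds in DMSO. After 16hr, CellTiter-Fluor reagent was added and fluorescence read 1hr later as the viability measure.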
Experiment [14] addresses Nuclear receptor subfamily 1 group I member 2 (Rattus norvegicus) (UniProt Q9R1A7). The experiment can be described thus: Rat pregnane X receptor (rPXR) activation by small molecules, qHTS assay (AID 1346983). Note: nearly all actives have a fitted effect of over 20% in size. As to conditions: rPXR luciferase reporter cells, One-Glo luminescence, 24 h; max activation: hits give high values. Put shortly:
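Cell-based rPXR activation assay: rPXR cells, 2,000 per well, rested 5hr at 37 C, then exposed to compounds in DMSO for 24 hr at 37 C. Luciferase activity read by One-Glo luminescence after 30 min at room temperature.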

Values without a mark were called inactive. Results filed as inconclusive are left out. Active and inactive are the calls of the source. Calls come from the whole dose curve; as a rule, active = well fitted curve in the direction sought with a large enough effect in the repeat runs; inconclusive = weak or mixed curves; inactive = no such curve, though single readings can be large; an effect the other way counts as inactive or inconclusive.
% is set by controls: 0 for no effect and ±100 for the full control effect.

Cytochrome P450 1A2 (Homo sapiens), sequence (P05177 whole entry, looked up): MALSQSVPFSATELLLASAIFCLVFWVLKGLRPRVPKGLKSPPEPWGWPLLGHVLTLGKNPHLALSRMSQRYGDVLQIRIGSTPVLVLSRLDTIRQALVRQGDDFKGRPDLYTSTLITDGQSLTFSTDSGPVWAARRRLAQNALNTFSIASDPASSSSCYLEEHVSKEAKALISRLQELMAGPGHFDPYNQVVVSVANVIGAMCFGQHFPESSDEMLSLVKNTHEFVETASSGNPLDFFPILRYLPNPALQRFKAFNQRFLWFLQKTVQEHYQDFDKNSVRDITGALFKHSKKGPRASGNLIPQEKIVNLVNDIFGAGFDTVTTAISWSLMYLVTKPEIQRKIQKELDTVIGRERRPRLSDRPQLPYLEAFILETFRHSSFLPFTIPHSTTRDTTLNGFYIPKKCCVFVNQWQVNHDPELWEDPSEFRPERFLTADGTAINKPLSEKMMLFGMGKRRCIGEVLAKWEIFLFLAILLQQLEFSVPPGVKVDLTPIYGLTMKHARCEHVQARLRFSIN
Voltage-gated inwardly rectifying potassium channel KCNH2 (Homo sapiens), sequence (Q12809 whole entry, looked up): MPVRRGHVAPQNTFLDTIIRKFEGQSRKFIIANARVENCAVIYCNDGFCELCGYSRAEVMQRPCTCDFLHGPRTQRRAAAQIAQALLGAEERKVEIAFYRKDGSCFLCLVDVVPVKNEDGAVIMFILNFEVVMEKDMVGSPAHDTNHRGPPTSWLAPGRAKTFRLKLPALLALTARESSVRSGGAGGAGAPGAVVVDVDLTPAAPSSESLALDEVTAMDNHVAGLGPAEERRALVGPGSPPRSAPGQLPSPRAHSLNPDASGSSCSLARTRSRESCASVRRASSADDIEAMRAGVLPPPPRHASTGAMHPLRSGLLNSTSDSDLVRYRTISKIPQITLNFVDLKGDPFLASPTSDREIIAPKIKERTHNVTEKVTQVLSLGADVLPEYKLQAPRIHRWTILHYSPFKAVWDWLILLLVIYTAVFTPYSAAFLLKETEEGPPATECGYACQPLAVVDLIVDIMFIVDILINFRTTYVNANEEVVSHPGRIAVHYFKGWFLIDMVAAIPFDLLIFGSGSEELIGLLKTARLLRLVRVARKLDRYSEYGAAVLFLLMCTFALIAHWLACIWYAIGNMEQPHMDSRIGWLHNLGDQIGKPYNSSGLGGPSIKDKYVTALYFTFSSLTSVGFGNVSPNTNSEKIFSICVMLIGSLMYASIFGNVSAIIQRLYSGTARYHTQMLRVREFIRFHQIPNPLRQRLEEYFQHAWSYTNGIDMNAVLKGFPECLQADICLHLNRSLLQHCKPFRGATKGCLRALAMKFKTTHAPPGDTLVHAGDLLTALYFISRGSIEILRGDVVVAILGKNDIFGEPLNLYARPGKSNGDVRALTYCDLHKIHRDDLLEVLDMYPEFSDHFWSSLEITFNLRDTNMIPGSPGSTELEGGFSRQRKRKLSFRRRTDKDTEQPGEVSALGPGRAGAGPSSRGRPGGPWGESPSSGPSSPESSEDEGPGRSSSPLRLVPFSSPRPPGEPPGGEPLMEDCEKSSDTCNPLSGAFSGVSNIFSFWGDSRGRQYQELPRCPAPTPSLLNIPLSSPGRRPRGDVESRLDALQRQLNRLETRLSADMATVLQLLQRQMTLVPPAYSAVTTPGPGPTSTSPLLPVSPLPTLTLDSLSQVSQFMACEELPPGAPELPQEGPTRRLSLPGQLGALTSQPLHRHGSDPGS
Cytochrome P450 3A4 (Homo sapiens), sequence (P08684 whole entry, looked up): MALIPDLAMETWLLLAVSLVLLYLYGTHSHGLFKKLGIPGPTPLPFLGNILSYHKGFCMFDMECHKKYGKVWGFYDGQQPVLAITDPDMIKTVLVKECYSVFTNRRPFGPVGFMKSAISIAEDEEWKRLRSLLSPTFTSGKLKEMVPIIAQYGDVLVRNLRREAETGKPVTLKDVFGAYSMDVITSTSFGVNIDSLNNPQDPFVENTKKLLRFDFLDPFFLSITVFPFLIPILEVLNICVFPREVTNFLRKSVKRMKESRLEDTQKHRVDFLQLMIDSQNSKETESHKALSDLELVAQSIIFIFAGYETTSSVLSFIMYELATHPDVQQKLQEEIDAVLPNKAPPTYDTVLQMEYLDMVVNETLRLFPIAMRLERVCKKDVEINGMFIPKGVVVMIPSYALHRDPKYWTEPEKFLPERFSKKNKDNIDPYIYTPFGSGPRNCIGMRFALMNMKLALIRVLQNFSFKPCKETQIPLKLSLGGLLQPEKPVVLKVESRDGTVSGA
Cytochrome P450 2C19 (Homo sapiens), sequence (P33261 whole entry, looked up): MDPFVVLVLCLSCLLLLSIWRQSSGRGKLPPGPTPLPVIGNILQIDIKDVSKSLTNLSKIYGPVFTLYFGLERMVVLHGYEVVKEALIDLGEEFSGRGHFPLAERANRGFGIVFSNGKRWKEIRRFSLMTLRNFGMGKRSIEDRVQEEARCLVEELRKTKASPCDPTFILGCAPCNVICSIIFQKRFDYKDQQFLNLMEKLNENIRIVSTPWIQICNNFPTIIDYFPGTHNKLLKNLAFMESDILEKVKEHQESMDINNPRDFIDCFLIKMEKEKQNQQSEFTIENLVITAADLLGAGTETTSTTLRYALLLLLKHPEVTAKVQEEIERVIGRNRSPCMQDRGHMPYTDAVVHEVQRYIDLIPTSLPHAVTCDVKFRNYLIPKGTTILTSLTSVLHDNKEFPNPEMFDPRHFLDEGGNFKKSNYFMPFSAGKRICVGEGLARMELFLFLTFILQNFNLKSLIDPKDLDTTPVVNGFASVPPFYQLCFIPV
Nuclear receptor subfamily 1 group I member 2 (Homo sapiens), sequence (O75469 whole entry, looked up): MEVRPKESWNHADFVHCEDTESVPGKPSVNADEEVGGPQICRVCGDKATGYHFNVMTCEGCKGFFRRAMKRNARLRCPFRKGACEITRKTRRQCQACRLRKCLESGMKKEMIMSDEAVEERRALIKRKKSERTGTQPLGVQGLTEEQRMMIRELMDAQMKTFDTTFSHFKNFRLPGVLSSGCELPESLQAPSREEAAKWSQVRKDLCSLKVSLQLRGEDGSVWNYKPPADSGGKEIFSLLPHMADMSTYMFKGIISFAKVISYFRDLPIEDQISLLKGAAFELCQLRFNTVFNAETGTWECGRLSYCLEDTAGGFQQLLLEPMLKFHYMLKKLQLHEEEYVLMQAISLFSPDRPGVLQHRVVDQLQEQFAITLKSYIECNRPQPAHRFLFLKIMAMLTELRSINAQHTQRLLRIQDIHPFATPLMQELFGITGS
Cytochrome P450 2C9 (Homo sapiens), sequence (P11712 whole entry, looked up): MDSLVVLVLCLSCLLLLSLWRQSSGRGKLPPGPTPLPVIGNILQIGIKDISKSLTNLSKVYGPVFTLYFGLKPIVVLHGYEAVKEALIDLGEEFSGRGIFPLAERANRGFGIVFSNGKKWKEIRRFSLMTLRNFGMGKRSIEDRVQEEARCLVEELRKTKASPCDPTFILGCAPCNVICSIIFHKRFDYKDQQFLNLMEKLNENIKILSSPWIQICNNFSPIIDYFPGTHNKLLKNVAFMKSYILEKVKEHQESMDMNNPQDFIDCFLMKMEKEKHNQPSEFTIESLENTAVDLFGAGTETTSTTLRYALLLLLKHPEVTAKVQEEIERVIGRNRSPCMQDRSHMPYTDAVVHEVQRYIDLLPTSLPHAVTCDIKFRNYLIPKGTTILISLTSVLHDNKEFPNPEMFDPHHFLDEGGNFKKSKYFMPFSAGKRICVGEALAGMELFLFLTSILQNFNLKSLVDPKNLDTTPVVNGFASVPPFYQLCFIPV
Nuclear receptor subfamily 1 group I member 2 (Rattus norvegicus), sequence (Q9R1A7 whole entry, looked up): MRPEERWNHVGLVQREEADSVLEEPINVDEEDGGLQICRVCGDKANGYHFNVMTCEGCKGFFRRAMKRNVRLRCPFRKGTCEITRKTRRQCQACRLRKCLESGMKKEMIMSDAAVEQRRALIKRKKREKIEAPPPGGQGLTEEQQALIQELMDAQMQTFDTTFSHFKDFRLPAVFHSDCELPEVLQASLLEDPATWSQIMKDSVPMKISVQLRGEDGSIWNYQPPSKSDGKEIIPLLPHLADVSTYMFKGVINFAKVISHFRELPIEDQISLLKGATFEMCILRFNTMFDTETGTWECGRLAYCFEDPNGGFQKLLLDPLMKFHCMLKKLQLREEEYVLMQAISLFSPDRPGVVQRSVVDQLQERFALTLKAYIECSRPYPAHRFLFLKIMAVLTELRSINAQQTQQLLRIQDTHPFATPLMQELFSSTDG

Take `CN(C)C(=O)NC1(c2ccccc2)CCN(CCC[C@]2(c3ccc(Cl)c(Cl)c3)CCCN(C(=O)c3ccccc3)C2)CC1`: in experiment [1], the caspase activation was 1.95% [at 19 µM]. Moreover, the caspase-3/7 activation in [2] was -0.059% [at 19 µM]. Also, in [3], the activation was -0.297% [at 19 µM]. Besides, the results for the Potency in experiment [4] and in [6] were 3.79 µM (active) and 2.08 µM (active), respectively. Besides, the Potency entry in experiment [5] is “inactive”.

On to `NC(=O)NS(=O)(=O)c1ccc(Cl)cc1`, for which the Potency entry in experiment [1], in [7], in experiment [3], in experiment [4], in experiment [8] and in experiment [9] was “inactive” throughout. In addition, the Potency entry in experiment [5], in experiment [6] and in experiment [10] was “inactive” in each case. For the same molecule, the call in [2] was inactive.

Take `COc1cc2c(cc1N)oc1ccccc12`: the Potency entry in experiment [1], in experiment [7] and in [6] was “inactive” throughout. Besides, in [2], the molecule was called inactive. For the same molecule, the Potency was 27.9 µM (active) in experiment [3]; 7.25 µM (active) in experiment [4]; 4.57 µM (active) in [8]; 6.46 µM (active) in [9]; 0.513 µM (active) in experiment [5]; 7.25 µM (active) in experiment [10].

Turning to `NC(Cc1ccc(F)cc1)C(=O)O` (stereo not given), the caspase activation in experiment [1] was 0.163% [at 8.39 µM]. The caspase-3/7 activation in experiment [2] was 2.35% [at 8.39 µM]. Besides, the activity change, negative = inhibition in experiment [6] was 3.14% [at 6.97 µM].

With `Cc1ccc([N+](=O)[O-])c(N)c1`, the Potency entry in experiment [1], in [4], in [9], in experiment [6] and in experiment [10] was “inactive” throughout. Moreover, the Potency in [8] is 38.9 µM (active); in [5], 24.6 µM (active).

As for `Cc1ccsc1C(=CCCN1CCC[C@@H](C(=O)O)C1)c1sccc1C`, the Potency result in [1], in experiment [11], in experiment [12], in [8], in [9] and in experiment [5] was “inactive” each time. In addition, the Potency result in experiment [6] is “inactive”. The molecule was called inactive in [2].

For `OCCN(CCO)c1ccccc1`, the Potency result in experiment [1], in [3], in experiment [5], in [6] and in [10] was “inactive” in each case. Moreover, the call in [2] was inactive.

In the case of `CC1=C(CC(=O)O)c2cc(F)ccc2/C1=C\c1ccc(S(C)(=O)=O)cc1`, the Potency entry in experiment [1], in experiment [7], in [8], in experiment [6] and in experiment [10] was “inactive” throughout. Further, in [2], the call was inactive. Besides, the Potency in experiment [5] is 17.4 µM (active).

Consider `CC(CNC1CCCCC1)OC(=O)c1ccccc1` (stereo not given), for which the Potency result in experiment [1], in experiment [13] and in experiment [6] was “inactive” in each case.

`CCCOc1ccc2c(c1)CC[C@@H]1[C@@H]2CC[C@]2(C)C(OC)CC[C@@H]12` (stereo not given in full): the Potency entry in experiment [1], in [7], in experiment [6] and in experiment [10] was “inactive” in each case. Also, in [2], the molecule was called inactive. Moreover, the Potency in [4] was 15.5 µM (active); in experiment [9] it was 34.7 µM (active).

In the case of `ClC(Cl)Cl`, the Potency result in experiment [1], in experiment [7] and in experiment [6] was “inactive” throughout. Also, in experiment [2], the call was inactive. In addition, in experiment [14], the max activation is 0.159%.

For `Cc1c(N)cccc1N`, the Potency result in [13], in experiment [7] and in experiment [6] was “inactive” each time. Further, the outcome in [2] was inactive. In addition, the Potency was 72.6 µM (active) in [4], 64.7 µM (active) in experiment [9], 23 µM (active) in [5] and 6.47 µM (active) in experiment [10].

Consider `CCCCCCCCCCCCOCCOS(=O)(=O)O`, for which the Potency result in experiment [1], in [7], in experiment [6] and in experiment [10] was “inactive” each time. The Potency in experiment [8] is 79.6 µM (active); in [9], 71 µM (active).

Take `O=C1N(c2ccccc2)c2ccccc2C1(Cc1ccncc1)Cc1ccncc1`: the Potency result in experiment [1], in experiment [3], in experiment [5] and in [6] was “inactive” each time. Further, the call in experiment [2] was inactive. The results for the Potency in [4], in experiment [8] and in experiment [9] were 30.9 µM (active), 2.45 µM (active) and 3.47 µM (active), respectively.

Regarding `Cc1ccccc1C(=O)Nc1ccc(C(=O)N2CCCC(O)c3cc(Cl)ccc32)c(C)c1` (stereo not given), the Potency entry in [1], in experiment [7], in experiment [3], in experiment [8], in [5] and in experiment [6] was “inactive” in each case. Besides, the outcome in experiment [2] was inactive. Further, the Potency in [9] was 15.5 µM (active).

As for `C=C(C)C(=O)OCCOP(=O)(O)O`, the Potency result in [1], in experiment [7], in experiment [3], in experiment [4], in experiment [9] and in experiment [5] was “inactive” throughout. In addition, the Potency entry in [6] and in experiment [10] was “inactive” each time. Also, the outcome in experiment [2] was inactive.

As for `CCOc1ccc(NC(N)=O)cc1`, the Potency result in experiment [1], in experiment [7], in experiment [3], in experiment [4], in [8] and in [9] was “inactive” each time. The Potency entry in experiment [6] and in experiment [10] was “inactive” each time. The molecule was called inactive in [2]. In [5], the Potency was 35.6 µM (active).

Consider `O=C1Nc2ccc([N+](=O)[O-])cc2C1=O`, for which the Potency entry in experiment [1], in [3] and in experiment [6] was “inactive” throughout. Moreover, the molecule was called inactive in experiment [2]. In addition, the Potency in experiment [4] is 7.09 µM (active); in experiment [8], 5.63 µM (active); in experiment [9], 35.5 µM (active); in experiment [5], 22.4 µM (active).

`CC(C)C1=CC2=CC[C@@H]3[C@](C)(CCC[C@@]3(C)C(=O)O)[C@H]2CC1`: the Potency entry in [1], in experiment [7], in [11], in experiment [12], in [4] and in experiment [6] was “inactive” in each case. In addition, the molecule was classed as inactive in [2]. In addition, the Potency in experiment [3] is 27.3 µM (active); in [8], 35.6 µM (active); in [9] it was 28.3 µM (active); in [10] it was 35.6 µM (active).

The record behind these values is PubChem BioAssay (Tox21).
